From PubChem
Sampled rows, rich in hits. Any-hit rate of the full collection: about 14%.
LASV entry inh: Lassa virus entry inhibition. Lassa virus pseudotype entry inhibition, cell reporter. Potency, µM (doses to about 37.9 µM), for the others: at the highest dose activity change, negative = inhibition, most hits filed as inhibitors. actives 1.2% (n = 300,000); calls by dose curve; tested in HEK293 cells; note: potency is the fitted concentration of half-maximal effect; nearly all actives have a fitted effect of over 50% in size
Pf growth 48h: inhibits P. falciparum growth in the first generation, 48 h. Potency, µM (titrated, usually from 28.7 µM), for the others: at the top dose activity change, negative = inhibition, actives largely listed as inhibitors. actives 5.9% (n = 310,000). AID 504832. P. falciparum luciferase growth in erythrocytes, 48 h; note: potency is the fitted concentration of half-maximal effect
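Luciferase-expressing P. falciparum in infected erythrocytes (2% hematocrit, 0.1% parasitemia final) in RPMI 1640/0.5% Albumax were exposed to compound for 48 hours at 37 C, 5% CO2; growth read as luminescence.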
HCMV antiviral: blocks human cytomegalovirus replication; HFF cells, HCMV-luciferase reporter, 72 h; active compounds read low; activity change, negative = inhibition, % at 57.5 µM; actives 4.5% (n = 410,000); in the data active = activity change below about -60%; inconclusive = no clear call, values can overlap the other calls; inactive = above about -39%
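Human foreskin fibroblasts infected with luciferase-reporter HCMV at MOI 1 PFU/cell, compounds at two doses. Luciferase measured 72 h post infection; normalized to buffer-only basal and Salinomycin (10uM) controls.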
HCV inhibitor: inhibitors of hepatitis C virus infection; Huh7.5.1 HCVcc-Cre infection, luciferase reporter, 44 h; Potency, µM (doses to about 41.8 µM), inactives show top-dose activity change, negative = inhibition, usual class: inhibitors; actives 3.4% (n = 340,000); AID 651820; note: potency is the fitted concentration of half-maximal effect
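Reporter virus HCVcc-Cre (~0.5 moi) infects cells exposed to compound; seeding density 1,000 cells/well with 4 h settling beforehand. Luminescence, 15 sec read, taken 44 h post-infection following a 15 min RT substrate incubation.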
Pf growth 96h: P. falciparum growth inhibition at 96 hours. P. falciparum luciferase reporter growth, 96 h. Potency, µM (doses to about 28.7 µM), without a hit: at the highest dose activity change, negative = inhibition, hits mostly inhibitors. actives 6.9% (n = 320,000). AID 504834; note: potency is the fitted concentration of half-maximal effect
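P. falciparum expressing integrated firefly luciferase, in erythrocytes at 2% hematocrit, 0.05% parasitemia, incubated with compounds 96 h at 37 C, 5% CO2. Growth inhibition read as loss of luminescence; two-generation exposure targets delayed-death apicoplast inhibitors.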
Marburg entry inh: Marburg virus entry inhibition. Marburg virus pseudotyped entry inhibition, cell reporter. Potency, µM (highest dose often 37.8 µM), for inactives: at the top dose activity change, negative = inhibition, usual class: inhibitors. actives 1.8% (n = 300,000); calls by dose curve; tested in HEK293 cells; note: potency is the fitted concentration of half-maximal effect
Starred values were filed as active, the others as inactive; ? = inconclusive; . = not tested or not shown; ! = not active in a repeat; [ ] = another dose, or the depositor's remark. Unless noted, calls come from the whole dose curve; as a rule, active = well fitted inhibition curve with a large enough effect; inconclusive = small, poorly fitted or top-dose-only effect, or another doubt; inactive = no such curve, though single readings can be large or run the other way. % is set by controls: 0 for no effect and ±100 for the full control effect.

SMILES	LASV entry inh	Pf growth 48h	HCMV antiviral	HCV inhibitor	Pf growth 96h	Marburg entry inh
CCCNC(=O)C1CCC(Cn2c(=O)c3sccc3n(CC(=O)Nc3ccccc3C)c2=O)CC1 (stereo not given)	22%[46.1 µM]	.	4	.	.	.
COc1ccccc1-c1c(C)nn2c(N)c(-c3ccccc3)cnc12	-9%[46.1 µM]	8%	-82*	?	26%	?
Cc1ccc(NC(=O)COC(=O)C2(CC(=O)NC(C)C)CCCC2)cc1C	.	.	-16	-27%	.	.
Cc1ccc(C)c(NC(=O)c2ccc3c(c2)CCCN3S(C)(=O)=O)c1	23%[46.1 µM]	.	27	.	.	?
CCCn1c(C)cc(C(=O)CSc2nc3ccccc3c(=O)n2Cc2ccco2)c1C	?	30%	?	?	?	?
O=C(NCc1nc2ccccc2[nH]1)C1=C[C@@H](c2csc3ccccc23)C[C@@H](OCc2ccc(CO)cc2)O1	.	?	-19	6%[8.37 µM]	3.3µM*	.
O=C(c1cc(C2CC2)nn1-c1ccccc1)N1CCN(S(=O)(=O)c2ccccc2)CC1	?	15µM*	?	?	?	-26%
COc1ccc(CC(=O)Nc2sc3c(c2C#N)CC(C)(C)NC3(C)C)cc1OC	.	-21%	-29	-15%	-8%	.
CC(=O)N1CCC2(CC1)C(C#N)=C(N)Oc1n[nH]c(CSc3ccc(C)cc3)c12	-3%	32%	-6	8%	6.6µM*	3%
COc1cc(C(CCN2CCOCC2)c2c(OC)cc(OC)c3c(-c4ccccc4)cc(=O)oc23)cc(OC)c1OC (stereo not given)	.	.	-22	?	.	.
Cc1ccccc1OCC(O)CN(Cc1ccccc1O)C1CCCCC1 (stereo not given)	-16%[46.1 µM]	0.23µM*	?	-9%	0.19µM*	11µM*
O=C(CCN1C(=O)/C(=C/c2ccco2)SC1=S)Nc1ccc(C(=O)O)c(O)c1	20%[46.1 µM]	1%[0.00184 µM]	36	-12%	32%	-10%[46.1 µM]
Cc1c(C(=O)Nc2ccc3c(c2)OCCO3)sc2nc(-c3ccccc3)cn12	?	?	-84*	2.5µM*	?	?
CC(=O)c1c(C)[nH]c(C(=O)Nc2nccs2)c1C	?	365%	55	10µM*	62%	?
Cc1ccc(S(=O)(=O)N(C)C)cc1NC(=O)CSc1nnc(C2CC2)n1C1CC1	.	?	4	?	-16%	.
COc1cccc(C(=O)Nc2nc(-c3ccc(S(=O)(=O)N4CCOCC4)cc3)cs2)c1	11µM*	12µM*	-88*	10µM*!	2%	?
C=CCc1ccc(O)c(-c2ccc(O)c(CC=C)c2)c1	.	?	-6	?	8.3µM*	.
O=C(Nc1cccnc1)c1ccc(C(=O)Nc2cccnc2)cc1	7%	5%	-24	-16%	?	-5%[46.1 µM]
COc1ccc(CNC(=O)C23CN(Cc4ccccc4)CC2C(c2ccc([N+](=O)[O-])cc2)=NO3)cc1 (stereo not given)	.	6.6µM*	18	-25%	13µM*	5%
CC(C)OC(=O)CSc1nnc(CNc2nc(-c3ccccc3)cs2)n1C	-10%	2.3µM*	4	28%	88%	16%
CC(=O)Nc1ccc(C(=O)CSc2nc3ccccc3n2CC(=O)N2CCCC2)cc1	10%	.	-29	4%	3.7µM*	1%
Cc1ccc2oc(C(=O)N(C)Cc3cnccn3)c(C)c2c1	12%[46.1 µM]	2.9µM*	10	-7%	?	17%[46.1 µM]
Cc1nc(SCc2nnc(-c3ccc(Cl)cc3)o2)c2c3c(sc2n1)CCC3	.	12%	.	.	-16%	.
Cc1cccc(NC(=O)Cn2c(=O)n(Cc3ccc4c(c3)OCO4)c(=O)c3oc4ccccc4c32)c1C	-2%[46.1 µM]	.	52	.	.	.
N#C/C(=C\c1cccc([N+](=O)[O-])c1)C(=O)NCc1cccnc1	?	7%	-9	-1%	6.6µM*	3%
SMILES	LASV entry inh	Pf growth 48h	HCMV antiviral	HCV inhibitor	Pf growth 96h	Marburg entry inh
S=C(NCc1cccnc1)Nc1ccc(Oc2ccccc2)cc1	.	?	-71*	?	26%	.
CC(C)=CCc1c2c(c3occ(-c4ccc(O)c(O)c4)c(=O)c3c1O)C=CC(C)(C)O2	16µM*	.	-29	?	.	?
CCOC(=O)c1cc(-c2ccccc2)sc1NC(=O)CN1C(=O)NC(CC)(c2ccc(F)cc2)C1=O (stereo not given)	2%	?	-9	10µM*	.	?
CCO[C@@H]1OC(C(=O)N2CCOCC2)=C[C@H](c2cn(C(C)=O)c3ccccc23)[C@H]1CCCO	.	6%	-19	43%	40%	.
COc1ccc(-c2cccc3c2C2CC3CCN2C(=O)OCc2ccccc2)cc1 (stereo not given)	.	.	-20	7.9µM*	.	.
COc1cc2oc(=O)c(CC(=O)NCc3ccc(OC)c(OC)c3)c(C)c2cc1Cl	8%[46.1 µM]	.	19	.	.	15%[46.1 µM]
COc1ccc(N(C)S(=O)(=O)c2cccc(C(=O)N3CCN(c4cccc(C)c4C)CC3)c2)cc1	.	.	-29	?	.	.
COc1cccc(NC(=O)CCN2CCN(c3ccccc3)CC2)c1	?	.	-75*	.	.	6%[46.1 µM]
CC(=O)c1c(C)[nH]c(C(=O)Nc2cccc(C)n2)c1C	.	128%	137	-19%	249%	.
c1ccc(CNc2nc(-c3ccccn3)nc3ccccc23)cc1	?	1.5µM*	-97*	3.2µM*	0.66µM*	?
CC1(C(=O)O)CCCN1C(=O)c1cccc2ccccc12 (stereo not given)	.	.	4	.	.	.
CCOc1ccc(-n2cc(C(=O)Nc3cccc(Cl)c3)c3cc(OC)c(OC)cc3c2=O)cc1	2%	.	2	-8%	45%	-27%
CCOC(=O)[C@]12CCCC=C1N(Cc1ccc3c(c1)OCO3)C(=O)[C@H](CC(=O)NCc1ccc(OC)c(OC)c1)C2	.	.	9	.	.	.
CCOc1ccc(NC(=O)CN(C)C(=O)Cc2c(C)nc3ccccc3c2C)cc1OCC	3%	?	7	?	?	-18%
Cc1ccc(-c2cc(-c3ccccc3O)nc(N/N=C/c3cccnc3)n2)cc1	-22%	?	?	0.56µM*	0.029µM*	-13%
COc1ccccc1C1C(C(N)=O)=C(C)Nc2nc(SCc3ccccc3F)nn21 (stereo not given)	8%[46.1 µM]	.	-27	.	.	?
CC(=O)N1CCc2cc(S(=O)(=O)CCC(=O)Nc3ccc(C)cc3Br)ccc21	18%[46.1 µM]	.	-39	.	.	-9%[46.1 µM]
COc1ccc(-c2oc3ncnc(NCCCN4CCOCC4)c3c2-c2ccc(OC)cc2)cc1	-32%	5.2µM*	?	2.8µM*	82%	?
CCC(Cc1ccccc1)NS(=O)(=O)c1csc(C(N)=O)c1 (stereo not given)	.	17%	26	18%	60%	.
COC(=O)[C@]12CCCCC=C1N(Cc1ccc3c(c1)OCO3)C(=O)[C@H](CC(=O)NCc1ccccc1)C2	.	.	8	.	.	.
O=C(Nc1ccc(F)cc1)Nc1ccccc1N1CCCCC1	.	?	-71*	11µM*	?	.
CC(C)(C)OC(=O)N1CCC(c2c(C(=O)N3CCC(c4ccccc4)C3)cnn2-c2cccc(Cl)c2)CC1 (stereo not given)	?	.	27	.	.	.
COc1cccc(OC)c1OC[C@H](C)CNC[C@@H]1CCCO1	.	.	.	.	.	-13%
COc1ccc(C2=CC(=O)N(CCC(N)=O)C2)cc1	.	.	13	.	.	.
